Test results: PubChem BioAssay (EPA / NIEHS)
Calls of active or inactive are those of the source. The calls were made as follows: active = hit-call score of the fitted dose curve at least 0.9, where 1 is the maximum; inactive = score below 0.9.

Experiment: APR_HepG2_P-H2AX_72hr: Apredica 72-hour HepG2 Assay for H2AX Phosphorylation (AID 2282916)
Conditions: imaging, actives raise or lower the signal
Experimental: APR_HepG2_72hr is a cell-based, multiplexed-readout assay that uses HepG2, a human liver cell line, with measurements taken at 72 hours after chemical dosing in a 384-well plate.APR_HepG2_P-H2AX_72hr is one of 10 assay component(s) measured or calculated from the APR_HepG2_72hr assay. It is designed to make measurements of dna content, a form of viability reporter, as detected with fluorescence intensity signals by HCS Fluorescent Imaging technology.Data from the assay component APR_HepG2_P-H2AX_72hr was analyzed into 1 assay endpoint. This assay endpoint, APR_HepG2_P-H2AX_72hr, was analyzed with bidirectional fitting relative to DMSO as the negative control and baseline of activity. Using a type of viability reporter, measures of protein for gain or loss-of-signal activity can be used to understand the signaling at the pathway-level as they relate to the gene . Furthermore, this assay endpoint can be referred to as a primary readout, because this assay has produced multiple assay endpoints where this one serves a signaling function. To generalize the intended target to other relatable targets, this assay endpoint is annotated to the dna binding intended target family, where the subfamily is cellular response to DNA damage stimulus.
Cells were treated with dimethyl sulfoxide (DMSO) as a solvent control at a final concentration of 0.5% v/v or with compounds in DMSO with a resulting final DMSO concentration of 0.5% v/v. Compound treatment was done at concentrations of 0.39, 0.78, 1.56, 3.12, 6.24, 12.5, 25, 50, 100, and 200 uM in duplicate on each plate. Cells were treated with compounds for 1, 24, or 72 hr. Carbonyl […] m-chloro-phenylhydrazone (CCCP) and taxol were used as positive controls for mitochondrial function and cytoskeletal stability, respectively; DMSO served as the negative control for this experiment. Cells were fixed by the direct addition of 50 uL formaldehyde in Hank's Balanced Salt Solution (HBSS) to a final concentration of 3.7%. After incubation in the fixation medium for 30 min at room temperature (293-298 K), cells were rinsed twice with HBSS and treated with cell permeabilization buffer (16 uL of 0.5% Triton X-100) for 10 min at room temperature (293-298 K) before labeling. For mitochondrial membrane potential and mitochondrial measurements, pre-fixed cells were incubated with 50 uL of MitoTracker Red CMXRos (Invitrogen) at a concentration of 250 nM for 30 min before fixation. In the remaining cases, post-fixed cells were labeled by incubation with a multiplexed mixture of primary antibodies in HBSS for 60 min at room temperature (293-298 K) to detect immunoreactivity of c-Jun (1:500), phospho-histone H3 (1:100), phospho-histone H2A.x (1:200), p53 (1:400), alpha-tubulin (1:200) and Hoechst 33342 (2 ug/mL). Cells were labeled for multiplexed imaging on two separate plates: a) Hoechst 33342, MitoTracker Red, phospho-histone H3, and alpha-tubulin, and b) Hoechst 33342, phospho-histone H2A.x, and c-Jun. A final rinse with HBSS (50 uL) was performed before analysis. The primary and secondary antibodies for the proteins were phospho-histone H3 (rabbit anti-phospho-histone H3 and FITC-donkey anti-rabbit IgG), phospho-histone H2A.x (mouse anti-phospho-histone H2A.x and FITC-donkey anti-mouse IgG), c-Jun (rabbit anti-phospho-c-Jun and Cy3-donkey anti-rabbit IgG), p53 (sheep anti-p53 and Cy5-donkey anti-sheep IgG), alpha-tubulin (mouse anti-alpha-tubulin and Cy5-donkey anti-mouse IgG). These antibodies are available as the CellCiphr HepG2 assay kit (Millipore).Digital images of each well were captured using a Cellomics ArrayScan VTI (Thermo Scientific Cellomics) (0.8 NA objective, 0.63x optical coupler, and XF-93 filter set) at 20x magnification. The images were acquired using the autofocus feature of the ArrayScan instrument, which entails the following steps. First, the camera focuses on channel 1 (Hoechst 33342), where nuclei are identified. Second, a Z offset of 1 um is used for capturing mitochondria (MitoTracker Red). […]

AC50, active:
CCc1cc(SCc2sc(-c3ccc(C(F)(F)F)cc3)nc2CN2CCN(c3ccc(OC)cc3)CC2)ccc1OCC(=O)O 48 µM
CCOc1cccc(-n2cc(C(=O)N3CCN(c4cc(C(=O)O)c5ccccc5c4)CC3)nc2-c2ccc(C)cc2)c1 89.5 µM
Nc1ccc(Nc2ccccc2)cc1 29.9 µM
COc1ccc(/C=C/S(=O)(=O)NC(=O)c2ccc(C)cc2Cl)cc1 100 µM
CCCN(C1CCN(C(=O)C2CCNCC2)CC1)[C@@H]1CCc2ccc(OC)cc2C1 64 µM
Cc1[nH]cnc1C[C@H]1CCc2c(C)c3ccccc3n2C1=O 89 µM
O=c1[nH]c2ccc(S(=O)CCN3CCC(Cc4ccc(F)cc4)CC3)cc2o1 (stereo not given) 111 µM

outcome, inactive:
O=C1CCCCCN1
NC(=O)NO
Cc1c(-c2cccnc2)c2ccccc2n1CCCCC(=O)O
COc1ccc(-n2nc(C(F)F)cc2-c2ccc(S(C)=O)cc2)cc1 (stereo not given)
CC(C)=CCCC(C)CCO (stereo not given)
COC(=O)c1ccccc1O
CCCC(=O)OCC
CC(O)CN(CCN(CC(C)O)CC(C)O)CC(C)O (stereo not given)
CC(C)=CCC/C(C)=C\CO
CC[C@H]1OC(=O)[C@H](C)[C@@H](O[C@H]2C[C@@](C)(OC)[C@@H](O)[C@H](C)O2)[C@H](C)[C@@H](O[C@@H]2O[C@H](C)C[C@H](N(C)C)[C@H]2O)[C@](C)(O)C[C@@H](C)C(=O)[C@H](C)[C@@H](O)[C@]1(C)O
CCN(C(=O)c1cc(C)cc(OC[C@H](C)Nc2ccncc2)c1)C(C)C
Nc1cccc(N)c1
CC1=CC(=O)CC(C)(C)C1
CCCCCCCCCCCCCCCO
CC(=O)OC[C@H]1O[C@@](COC(C)=O)(O[C@H]2O[C@H](COC(C)=O)[C@@H](OC(C)=O)[C@H](OC(C)=O)[C@H]2OC(C)=O)[C@@H](OC(C)=O)[C@@H]1OC(C)=O
Nc1nc2ncc(CNc3ccc(C(=O)N[C@@H](CCC(=O)O)C(=O)O)cc3)nc2c(=O)[nH]1
On1ccccc1=S
CCn1nc(Cc2ccccc2)cc1C1CCN(C[C@H]2C[C@H](N(C)[C@@H](C(=O)O)C(C)C)C[C@@H]2c2cccc(F)c2)CC1
CC/C(=C\C(=N/O)C(N)=O)C(C)[N+](=O)[O-] (stereo not given)
CCOCCO
O=C(NS(=O)(=O)/C=C/c1ccccc1)c1ccc(F)cc1Cl
C=CCCCCCCCCC(=O)O
Cn1c(=O)cc(Oc2ccc(F)cc2F)c2cnc(NCC(C)(C)O)nc21
O=C(CCCCCCCCc1cccnc1)N1CCC(C=C(c2ccccc2)c2ccccc2)CC1
C1=CCCC=CCCC=CCC1
O=C1CCC(N2C(=O)c3ccccc3C2=O)C(=O)N1 (stereo not given)
CCOC(=O)COc1ccc2c(c1)CC(NCC(O)c1cccc(Cl)c1)CC2 (stereo not given)
Cc1ccc(O)cc1
CC(C)(O)c1coc(S(=O)(=O)NC(=O)Nc2c3c(cc4c2CCC4)CCC3)c1
COC(=O)CC(=O)OC
CCCCCCCCO
CC(C)CCCCCCCOC(=O)CCCCC(=O)OCCCCCCCC(C)C
COCCOc1cc2cc(C(=O)NC3CCN(C(C)C)CC3)n(CC(=O)Nc3ccc(Cl)cn3)c2cn1
